Results filed as inconclusive are left out. The source made the active and inactive calls. The call rests on the fitted dose curve; in most records, active means well fitted inhibition curve with a large enough effect; inconclusive means small, poorly fitted or top-dose-only effect; inactive means flat fitted curve, though single readings scatter.

Common to all, as to experiment: qHTS profiling for inhibitors of Plasmodium falciparum proliferation (AID 504749); further: nearly all actives have a fitted effect of over 60% in size
Details in all cases: P. falciparum in erythrocytes, SYBR Green DNA, 72 h; series mostly up to 28.7 µM
A general note: In qHTS, concentration-response curves come from the screen itself.

One assay deals with N140. In a few lines:
(§1)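 P. falciparum-infected erythrocytes (0.3% parasitemia, 2.5% hematocrit final) were exposed to compounds for 72 h at 37 C in 5% CO2, then lysed with SYBR Green buffer overnight at room temperature; parasite DNA fluorescence was normalized to artemisinin and DMSO controls.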

Another assay concerns P93_24. An outline of the steps:
as §1

The subject of another assay is P94_40. An outline of the steps: as §1
For another assay, the system named is PAD. An outline of the steps: as §1
A further assay concerns PC15. In a few lines: as §1
In the next assay the test system is PC26. An outline of the steps:
as §1

The test system of another assay is PC49. An outline of the steps: as §1
A further assay deals with TAB109. In a few lines: as §1
In the next assay the test system is SC27B. An outline of the steps: as §1
A further assay deals with TAB113. An outline of the steps: as §1
Potency means the concentration at half of the fitted maximal effect.

For `Oc1ccc(Cl)cc1Sc1cc(Cl)ccc1O`, the Potency result in the assay on N140, in the assay on P93_24, in the assay with P94_40, in the assay on PAD, in the assay on PC15 and in the assay with PC26 was “inactive” throughout. The Potency entry with PC49 and in the assay on TAB109 was “inactive” in each case.

For the compound `O=C(Nc1ccc(Oc2ccc(Cl)cc2)c(Cl)c1)c1cc(I)cc(I)c1O`, the Potency result in the assay on N140, in the assay on P93_24, with P94_40, in the assay on PAD, with PC15 and in the assay on PC26 was “inactive” each time. The Potency result in the assay with PC49, in the assay with SC27B, with TAB109 and with TAB113 was “inactive” in each case.

Take `C[C@@H]1CN(CCCn2c3ccccc3c3ccccc32)C[C@H](C)N1`: the Potency with N140 is 12.6 µM (active); with P93_24, 5.01 µM (active); in the assay with P94_40, 8.91 µM (active); in the assay with PAD it was 1.78 µM (active); with TAB109, 11.2 µM (active).

For `CCOc1ccc(Cc2nccc3cc(OCC)c(OCC)cc23)cc1OCC`, the Potency result in the assay on N140, in the assay with P93_24, in the assay on P94_40, in the assay on PAD, with PC15 and in the assay on SC27B was “inactive” each time. The Potency result with TAB109 and with TAB113 was “inactive” each time.

On to `COc1cc(-c2ccc(=O)[nH]n2)ccc1OC(F)F`, for which the Potency in the assay on N140 is 0.224 µM (active); with P93_24 it was 0.0112 µM (active); in the assay on P94_40, 0.112 µM (active); with TAB109, 0.0447 µM (active); with TAB113, 0.0355 µM (active). The Potency entry with PAD, with PC15 and with SC27B was “inactive” throughout.

For `CN(C)CC/C=C1\c2ccccc2Sc2ccc(Cl)cc21`, the Potency in the assay on N140 was 12.6 µM (active); in the assay with P94_40, 10 µM (active); in the assay on PC15 it was 11.2 µM (active); in the assay on PC49 it was 11.2 µM (active).

`CC/C(=C(/CC)c1ccc(O)cc1)c1ccc(O)cc1`: the Potency result in the assay with N140, in the assay on P93_24, in the assay on PAD, with PC26, with PC49 and with TAB109 was “inactive” each time.

As to `O=C(CCN1CCC(c2ccccc2)C1)c1ccc2c(c1)OCCO2` (stereo unspecified), the Potency entry in the assay on N140, in the assay on PAD, with PC15, in the assay on PC26, in the assay on PC49 and in the assay with SC27B was “inactive” throughout. Also, the Potency entry in the assay on TAB109 and in the assay on TAB113 was “inactive” throughout.

As for `CN1C2CCC1CC(OC(=O)c1c[nH]c3ccccc13)C2` (stereo unspecified), the Potency entry in the assay with N140, with P93_24, in the assay on P94_40, in the assay with PAD, in the assay on PC49 and in the assay with SC27B was “inactive” throughout. The Potency result with TAB109 and with TAB113 was “inactive” throughout.

On to `CC1(C)CCC(NC(=O)[C@@H](N)CCC(=O)O)CC1`, for which the Potency result with N140, with P93_24, with P94_40, with PAD, in the assay with PC15 and in the assay on PC49 was “inactive” each time. The Potency entry in the assay on SC27B, in the assay with TAB109 and in the assay on TAB113 was “inactive” throughout.

Take `c1ccc(OCc2ccc(CCCN3CCOCC3)cc2)cc1`: the Potency result in the assay on N140, in the assay on P93_24, in the assay on P94_40, with PAD, in the assay with PC15 and with SC27B was “inactive” throughout. For the same compound, the Potency entry in the assay with TAB109 and with TAB113 was “inactive” in each case.

Regarding `CC(C)NC[C@@H](O)COc1cccc2ccccc12`, the Potency in the assay on N140 is 12.6 µM (active); with P94_40 it was 12.6 µM (active); in the assay on PC15, 8.91 µM (active); with TAB109, 12.6 µM (active).

As to `Cc1cc(N)c2cc(NC(=O)Nc3ccc4nc(C)cc(N)c4c3)ccc2n1`, the Potency in the assay on N140 is 11.2 µM (active); in the assay with P94_40, 12.6 µM (active); in the assay on PAD, 12.6 µM (active); in the assay on SC27B, 12.6 µM (active); in the assay on TAB109, 12.6 µM (active); with TAB113 it was 10 µM (active).

`NC(CS)C(=O)O` (stereo unspecified): the Potency was 11.2 µM (active) with N140; 10 µM (active) in the assay on P93_24; 12.6 µM (active) in the assay with P94_40; 10 µM (active) with TAB109; 10 µM (active) with TAB113.

With `OCc1ccccc1O`, the Potency result in the assay with N140, in the assay with P93_24, in the assay on P94_40, in the assay on PC15, with PC26 and with PC49 was “inactive” each time. Further, the Potency result in the assay on SC27B, with TAB109 and in the assay on TAB113 was “inactive” each time.

In the case of `Cc1cccc(C)c1NC(=O)CN1CCN(CCCC(c2ccc(F)cc2)c2ccc(F)cc2)CC1`, the Potency was 3.16 µM (active) in the assay on N140 and 3.98 µM (active) in the assay with P93_24. In addition, the Potency result with PC15, in the assay on PC49 and in the assay with TAB113 was “inactive” in each case.

As to `O=C1[C@H]2CCCC[C@H]2C(=O)N1CCCCN1CCN(c2nsc3ccccc23)CC1`, the Potency result in the assay on N140, in the assay with P94_40, in the assay on PAD, in the assay with PC49, with SC27B and in the assay on TAB109 was “inactive” throughout. Further, the Potency result with TAB113 was “inactive”.

Turning to `COc1ccc(CN2CCN(C(c3ccc(F)cc3)c3ccc(F)cc3)CC2)c(OC)c1OC`, the Potency was 8.91 µM (active) in the assay with N140; 7.94 µM (active) in the assay on P93_24; 7.08 µM (active) in the assay on P94_40; 8.91 µM (active) with PAD; 12 µM (active) in the assay on PC26; 10 µM (active) in the assay with SC27B. Besides, the values for the Potency with TAB109 and in the assay on TAB113 were 11.2 µM (active) and 8.91 µM (active), respectively.

(Values after PubChem BioAssay (NCATS).)
